HepG2 viability = counter-screen for TGF-b inhibitors: cytotoxicity in HepG2 cells. Potency, µM (titrated, usually from 46.1 µM), for the others: at the top dose activity change, negative = cytotoxicity, most hits filed as cytotoxic. 0.76% of 410,000 active. AID 588856. HepG2 CAGA-GFP viability, ATP luminescence, 18 h; also: potency is read from the fitted curve at half-maximal effect
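CellTiter-Glo luminescence gave cytotoxicity after 18 hours at 37 degrees C. The cells were HepG2 CAGA-GFP in 1% FBS DMEM, stimulated with 500 pg/mL TGF-beta after compound addition. %Activity was normalised to no-cell wells (complete cell-killing) and DMSO (no toxicity), and curves were fitted and classified.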
TGFb inhibitor = TGF-b pathway inhibition; HepG2 CAGA-GFP TGF-b/SMAD3 reporter, GFP fluorescence, 18 h; TGF-beta stimulated, 500 pg/mL final; Potency, µM (top dose mostly 46.1 µM), for inactives: at the top dose activity, negative = inhibition, usual class: inhibitors; 1.2% of 410,000 active; AID 588855; also: potency is read from the fitted curve at half-maximal effect; % is scaled to controls: 0 for no effect and ±100 for the full control effect; nearly all actives have a fitted effect of over 65% in size
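Inhibition of TGF-beta-driven CAGA-GFP reporter expression in HEPG2 cells is measured by cellular GFP fluorescence after 18 h stimulation with 500 pg/mL recombinant TGF-beta in 1% FBS medium at 37 degrees C.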
DRD3 antagonist = blocks the human D3 dopamine receptor; P35462; D3R cells, DiscoveRx beta-arrestin luminescence, antagonist mode; stronger effect = lower value; max response, negative = inhibition, %; 2.5% of 360,000 active; in the data active = max response below about -50%; inconclusive = no clear call, values can overlap the other calls; also: % is scaled to controls: 0 for no effect and ±100 for the full control effect
Target sequence (P35462 whole entry, looked up): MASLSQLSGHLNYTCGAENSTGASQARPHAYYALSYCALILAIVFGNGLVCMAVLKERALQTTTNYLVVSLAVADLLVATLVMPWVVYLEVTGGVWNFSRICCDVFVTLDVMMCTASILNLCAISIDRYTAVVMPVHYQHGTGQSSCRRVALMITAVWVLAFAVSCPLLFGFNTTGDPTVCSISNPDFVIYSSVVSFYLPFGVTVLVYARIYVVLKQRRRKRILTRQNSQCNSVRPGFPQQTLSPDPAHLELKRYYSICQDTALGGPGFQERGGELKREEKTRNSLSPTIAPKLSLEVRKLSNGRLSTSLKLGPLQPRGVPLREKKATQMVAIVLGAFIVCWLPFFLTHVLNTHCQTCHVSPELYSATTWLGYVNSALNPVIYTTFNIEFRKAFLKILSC
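Cells expressing the human receptor were seeded at 1500 cells/well, incubated overnight at 37 degrees C in 5% CO2, then exposed to library compounds with dopamine controls for 90 minutes at 37 degrees C before luminescent detection.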
ATXN viability = reduces viability in counter-screen for ATXN expression inhibitors; S2 cells (HEK-293 line with an ATXN2-luciferase reporter) viability, CellTiter-Fluor protease fluorescence, 24 h; 0.49% of 400,000 active; Potency, µM (doses to about 56.7 µM), usual class: cytotoxic; also: potency is read from the fitted curve at half-maximal effect; nearly all actives have a fitted effect of over 40% in size
D3 ag = agonists of human D3 dopamine receptor. P35462. D3R DiscoveRx beta-arrestin cells, luminescence, 90 min. max activation, %. 0.58% of 410,000 active. AID 652048; in the data active = max activation above about 30%; also: 0% is about no effect
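Agonist mode: compounds and dopamine controls were applied to plated cells for 90 min at 37 degrees C after an overnight attachment at 1500 cells/well. Luminescent read-out followed 30 - 60 minutes at room temperature with DiscoveRx detection reagent.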
ATXN2 expr inh = ATXN2 expression inhibition; HEK-293 ATXN2-luciferase reporter, luminescence, 24 h; Potency, µM (highest dose often 57 µM), for inactives: at the highest dose activity change, negative = inhibition, actives largely listed as inhibitors; 0.72% of 360,000 active; also: potency is read from the fitted curve at half-maximal effect; % is scaled to controls: 0 for no effect and ±100 for the full control effect; nearly all actives have a fitted effect of over 55% in size
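qHTS (up to 57 uM final) was run with 24 h compound exposure of reporter cells at 37 °C. Each well was multiplexed: SteadyGlo luminescence measured ATXN2-luciferase expression after a fluorogenic Gly-Phe-AFC viability readout (25 uM final).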
Numbers without * were called inactive; i = inactive; ? = inconclusive; / = not tested or not shown; ! = not confirmed by another sample. Hits are enriched below; roughly 4.7% of the tested compounds scored in any of these assays. Unless noted, calls follow the shape of the dose curve; as a rule, active = well fitted curve in the direction sought with a large enough effect; inconclusive = small, poorly fitted or top-dose-only effect, or another doubt; inactive = no such curve, though single readings can be large; an effect the other way counts as inactive or inconclusive.

SMILES	HepG2 viability	TGFb inhibitor	DRD3 antagonist	ATXN viability	D3 ag	ATXN2 expr inh
CC(=O)Cc1cc(O)c2ccccc2c1OC(=O)c1ccccc1	20µM*	?	-13	/	0	-16%
COc1cccc(NC(=O)CSc2nnc(NC(=O)C3CC3)s2)c1	0%	-1%	-57*	i	0	-9%
Cc1ccc(NC(=S)NC2CCN(Cc3ccccc3)CC2)cc1	-15%	-22%	-61*	i	-27	-6%
CCOC(=O)c1[nH]c2ccc(OC)cc2c1NC(=S)N1CCN(c2cccc(C)c2C)CC1	10µM*	18µM*	-26	i	-1	-31%
CC(C)(C)c1ccc(C(=O)Nc2ccc(Cl)cc2)cc1	-12%	30%	-17	i	-4	37%
COc1cccc(C(=O)NC2CC3CCCC(C2)N3Cc2ccc(C)cc2)c1 (configuration not stated)	-22%	-5%	-112*	?	-18	/
O=C(NCC1CCN(Cc2ccc(F)cc2)CC1)c1cc2ccc3cccnc3c2[nH]1	18µM*	16µM*	/	/	-20	/
CC(C)NCC(O)c1ccc(O)c(O)c1 (configuration not stated)	2%	3%	20	i	39*!	2%
CSCCC(C(=O)NC1CCCC1)n1c(-c2ccncc2)nc2ccccc21 (configuration not stated)	/	/	0	/	-10	/
N/C(Cc1cccc2ccccc12)=N\OC(=O)Cc1cccs1	-28%	-1%	-10	i	5	26%
O=C1CCC[C@@H]2[C@@H](Cc3ccccc3)[C@@H](Nc3ccccc3)C[C@@H]3CCN1[C@@H]32	-8%	?	/	/	/	/
O=C(O)c1ccc(-n2c(-c3cc(C4CC4)[nH]n3)n[nH]c2=S)cc1	19%	-2%	?	i	-21	1%
CC(C)c1nnc(NC(=O)C2CCN(C(=O)C(C)(C)C)CC2)s1	-40%	-11%	/	/	/	/
COc1cc(-c2c(OC)cccc2OC)cc2c1OCCN(Cc1cn[nH]c1-c1ccc(Cl)cc1)C2	/	/	/	i	/	/
S=c1[nH]nc(Cc2sc(-c3ccccc3)nc2-c2ccccc2)o1	4%	?	-67*	i	4	9%
CC(C)OC(=O)c1cccc(C(=O)Oc2ccccc2)n1	19%	0%	-59*	i	2	1%
CC(=O)Nc1ccc(S(=O)(=O)Nc2nc3ccccc3nc2Nc2ccc(N)cc2)cc1	21%	2%	-27	i	-1	/
O=C1CSc2ccc(C(=O)Nc3cccc(S(=O)(=O)Nc4ccc(Br)cc4)c3)cc2N1	16µM*	13µM*	6	?	3	/
CCC(CC)C(=O)N(C)c1c(C)nc2c(OCc3ccc(Cl)cc3)cccn12	-30%	?	-29	i	0	0%
O=C(Cn1c(SCC(=O)Nc2ccc(F)cc2)nc2ccccc21)NCc1ccccc1Cl	-57%	?	/	/	1	?
COc1cccc(CN2CCCC(C(=O)N3CCCCC3)C2)c1OC (configuration not stated)	-21%	-4%	-61*	/	-6	/
O=C1Nc2cc(C(=O)NCCCN3CCCC3)ccc2S/C1=C/c1cccc(Cl)c1	16µM*	?	-59*	?	-2	/
CC(C)CNS(=O)(=O)c1cc(C(=O)N2CC(C)OC(C)C2)c(Cl)cc1Cl (configuration not stated)	-35%	1%	-55*	i	5	-9%
CC(C)(C)OC(=O)NCc1ccc(NC(=O)c2nc[nH]c2C(=O)N[C@@H](Cc2ccccc2)C(=O)OCc2ccccc2)cc1	-11%	?	32	/	31*	?

Screening results from PubChem BioAssay.
